PABP1 MLLE inh = inhibitors of microRNA-mediated deadenylation, human PABP1 MLLE binding; GST-MLLE / FITC-PAM2 fluorescence polarization; AID 588489; P11940; inhibition, % at 20 µM; 0.36% of 360,000 active; in the data active means inhibition above about 35%, passing the limit was not always enough;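 further: plate controls were DMSO wells with GST-MLLE for no effect and wells lacking GST-MLLE protein for full effect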
Target sequence (P11940 whole entry, looked up): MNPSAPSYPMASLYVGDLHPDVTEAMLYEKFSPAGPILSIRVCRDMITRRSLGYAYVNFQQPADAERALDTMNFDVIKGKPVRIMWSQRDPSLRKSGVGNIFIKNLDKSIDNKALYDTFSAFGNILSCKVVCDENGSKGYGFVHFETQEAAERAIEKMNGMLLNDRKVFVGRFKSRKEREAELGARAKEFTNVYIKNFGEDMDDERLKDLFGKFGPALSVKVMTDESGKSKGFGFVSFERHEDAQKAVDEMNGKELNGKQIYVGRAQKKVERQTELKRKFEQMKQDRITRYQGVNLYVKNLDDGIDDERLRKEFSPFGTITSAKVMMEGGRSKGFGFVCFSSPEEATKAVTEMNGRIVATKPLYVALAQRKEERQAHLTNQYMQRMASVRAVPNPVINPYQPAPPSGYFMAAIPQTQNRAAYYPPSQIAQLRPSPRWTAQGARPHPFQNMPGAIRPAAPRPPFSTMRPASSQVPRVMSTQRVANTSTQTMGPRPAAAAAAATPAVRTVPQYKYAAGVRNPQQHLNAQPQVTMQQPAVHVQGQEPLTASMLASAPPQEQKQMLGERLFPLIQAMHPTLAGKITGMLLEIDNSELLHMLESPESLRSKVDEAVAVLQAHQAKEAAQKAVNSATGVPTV
eIF4E-4G inh = eIF4E/eIF4G interaction inhibition in translation initiation; P63073+Q04637; TR-FRET eIF4E-eIF4GI(517-606) binding, 2 h; inhibition, % at 21.7 µM; 0.37% of 220,000 active;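 active means inhibition above about 30%, limit read from the data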;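 further: 0% = full FRET control wells and 100% = background wells lacking eIF4GI fragment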
PABP polyA inh = blocks human PABP binding to poly(A) RNA. calls only at 35 µM. P11940. fluorescence polarization. 1% of 290,000 active;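 further: calls also rest on retests at 20 µM and on dose response follow-up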
eIF4H inh = inhibitors of RNA binding by human eIF4H; Q15056; eIF4H fluorescence polarization binding assay; inhibition, % at 35 µM; 0.94% of 290,000 active; AID 2012;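 further: calls also rest on retests at 20 µM and on dose response follow-up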
EBV gp42 inh = blocks Epstein-Barr virus glycoprotein 42 binding | Q1HVG2 | inhibition, % (tested at 21.74 µM) | 0.42% of 220,000 active | Fluorescence polarization binding assay, mP read-out; in the data active means inhibition above about 50%
* marks the source's active call; other numbers are inactive results; i = inactive; ? = inconclusive; / = not tested or not shown; + = active, no number; ! = not active in a repeat; [ ] = remark or other dose. In the library only some 1.7% were active in any assay of this set; here they are far more common. Unless noted, how the calls were made is not given here.

SMILES	PABP1 MLLE inh	eIF4E-4G inh	PABP polyA inh	eIF4H inh	EBV gp42 inh
CCN1CCN(c2ccc(S(=O)(=O)N3CCOCC3)cc2NC(=O)c2ccc(F)cc2Cl)CC1	-24	/	/	/	/
CC1(C)Cc2c(oc3ncn4ncnc4c23)CO1	-4	-1	i	-9	-12
N#Cc1cc(-c2ccccc2)[nH]c1-c1nccc2ccccc12	-4	2	i	-8	0
O=C(Nc1cc2cc([N+](=O)[O-])ccc2oc1=O)c1cccs1	/	-4	+	-18	-12
COc1ccccc1Nc1nc2cc(C)ccc2cc1C#N	-6	-1	i	3	-12
O=C(CCNC(=O)C1CCN(S(=O)(=O)c2ccccc2)CC1)Nc1cccc(C(F)(F)F)c1	15	/	i	-18	/
Fc1ccc(NC(=S)N2CCCC(c3ccccc3)=N2)cc1	-90	-3	+	54*	-10
CC(C)(C)c1[nH]nc2c1C(c1ccc(OC(=O)c3ccco3)cc1)C(C#N)=C(N)O2 (configuration not stated)	-3	43*	i	4	23
c1ccc(-c2nnc(-c3ccccc3)nn2)cc1	4	0	i	2	-9
Cc1c(Cl)cccc1NC(=S)NCCc1ccc(S(N)(=O)=O)cc1	42*	2	i	3	-1
COc1ccc(OC)c(N2C(=O)c3cccnc3C2=O)c1	-7	/	i	-6	/
COc1cccc2c1C(=O)c1c(O)c3c(c(O)c1C2=O)C[C@@](O)(C(=O)CO)C[C@@H]3OC1CC(N)C(O)C(C)O1 (some centres not stated)	121	/	/	/	/
CC(C)(C)c1c(Cl)c(O)c(-c2ccccc2)c(=O)n1-c1ccccc1	-16	33*	i	-13	-6
N=C1CCC(=N)c2c1c(O)c1ccccc1c2O	62	16	?	?	69*
Cc1ccc2c(c1C)NC(C(=O)O)C1CC=CC21 (configuration not stated)	-1	61*!	+	94*	87*!
CS(=O)(=O)c1ccc(C(=O)NCC(c2ccco2)N2CCCCC2)cc1 (configuration not stated)	0	-3	i	83*	-7
O=C(N/N=C/C=C/c1ccco1)c1cnccn1	15	-2	i	74	1
CCN(CC)c1ccc2cc(S(=O)(=O)c3ccc(C)cc3)c(=O)oc2c1	-48	9	i	?	142*
CCc1nc2cc(NC(=O)C3(C)CCCN(C(C)=O)C3)ccc2o1 (configuration not stated)	2	/	/	/	/
Cc1nc([N+](=O)[O-])c(C(=O)OCc2ccccc2C#N)n1C	-6	1	+	+	3
CCCCC1=CC2=CC(=O)C(C)(OC(=O)CC)C(=O)C2=CN1C1CCCCC1 (configuration not stated)	-5	0	i	17	-2
Clc1ccccc1C1Nc2cccc3cccc(c23)N1	6	/	?	?	/
Clc1ccc(OCCCCSc2ncccn2)cc1	38*	1	i	127	10
CCc1ccccc1N(C(C)=O)c1nc(CCl)cs1	23	0	i	+	-3
Cn1cc(/C=C2\SC(=O)NC2=S)c2ccccc21	59	-5	?	?	72*
SMILES	PABP1 MLLE inh	eIF4E-4G inh	PABP polyA inh	eIF4H inh	EBV gp42 inh
NC(=O)C1(Nc2ccc(Br)cc2)CCCC1	2	/	/	/	/
COc1cccc(NC(=O)CN(C)C(=O)c2ccccn2)c1	11	/	/	/	/
CSc1ccc(C(=O)N2CCC(n3nccc3NC(=O)C3CC3)CC2)cc1	13	/	i	-6	/
CC1Cc2ccccc2N1C(=S)NC(=O)c1ccco1 (configuration not stated)	5	1	+	2.5*	-2
Cc1cc2cc(CNC(=O)c3cccc([N+](=O)[O-])c3)ccc2[nH]1	45*	-2	i	5	-4
O=S(=O)(Nc1cc(Sc2cccc3cccnc23)c(O)c2ccccc12)c1ccccc1	/	1	+	75*	0
Cc1cc(NCCCN2CCOCC2)n2c(nc3ccccc32)c1C#N	-13	-13	+	80*	-10
Cc1ccc(C)c(NC(=O)CSc2ccc(-c3ccco3)nn2)c1	19	-1	i	36	-8
Nc1c(S(=O)(=O)c2ccccc2)c2nc3ccccc3nc2n1/N=C/c1ccco1	-36	0	+	64	23
O=C(O)c1cnn2c(C(F)(F)F)cc(-c3ccco3)nc12	6	6	+	78*	-4
Cn1c(=O)c2[nH]c(Cc3ccsc3)nc2n(C)c1=O	-6	/	/	/	/
COc1ccc(C)cc1-n1nnnc1SCC(=O)NC(=O)NCc1ccco1	-42	7	i	72*	20
Cc1cc(C)c(NS(=O)(=O)c2ccccc2)c(C)c1NS(=O)(=O)c1ccccc1	14	/	/	/	/
O=C(COc1cc2oc(=O)c3c(c2cc1Cl)CCC3)NCc1ccncc1	-4	/	i	-12	/
Fc1ccc(C2CCCN2Cc2nc(Cc3ccccc3)no2)cc1 (configuration not stated)	8	60*	i	-4	-7
COc1cccc2c1C(=O)c1c(O)c3c(c(O)c1C2=O)C[C@@](O)(C(=O)CO)C[C@@H]3O[C@H]1C[C@H](N)[C@H](O)[C@H](C)O1	155	50*[fluorescence artefact?]	i	?	+
COc1cc(/C=N/NC(=O)c2nnn(-c3nonc3N)c2C(C)C)ccc1OCc1ccc(F)cc1	14	/	i	-11	/
CCSC1=NSC2=NC(=O)/C(=C\c3coc4ccccc4c3=O)C(=N)N12	i	2	i	?	88*
Cc1cccc(C(O)c2ncc(-c3ccc4ccccc4c3)[nH]2)c1C (configuration not stated)	5	/	/	/	/
Nc1ccn(C(C=O)CC(C=O)CO)c(=O)n1 (configuration not stated)	-19	/	/	/	/
CC1(Oc2ccccc2-c2ccn[nH]2)CCN(Cc2ccc(OC(F)(F)F)cc2)C1 (configuration not stated)	8	/	/	/	/
CN(C)c1ccc(-c2n[nH]c(=S)n2-c2ccccc2)cc1	-3	-8	i	-10	-15
O=C(O)CCC(=O)N1N=C(c2ccco2)CC1c1cccs1 (configuration not stated)	13	8	+	76*	-19
O=C(CN1CCN(c2ccccn2)CC1)Nc1ccc(Oc2ccccc2)cc1	4	0	i	+	-3
COC1=C/C(=C/c2c(O)c(C#N)c3ccccn23)C=CC1=O	-33	-4	+	68	-11
Cc1cc2nc3s/c(=C/c4ccc(-c5ccccc5C(=O)O)o4)c(=O)n3c2cc1C	-143	/	i	36	/
Cc1cccc(NC(=O)c2sc3nc4c(c(-c5cccs5)c3c2N)CN(C)CC4)c1	-12	-3	+	110*	6
Cc1ccc(-c2cc(-c3ccco3)c(C#N)c(=O)[nH]2)cc1	-79	14	?	?	48
O=S(=O)(Nc1ccc(Br)cn1)c1ccc(Cl)s1	-13	/	i	-15	/
